Experimental data from PubChem BioAssay (Tox21).
“And” between values parts separate entries of the source, which are not always exact repeats. Identical values can stand only once. Inconclusive results are not listed. The source holds several records for some structures; these can differ, active in one and inactive in another. The source made the active and inactive calls. Unless noted, calls follow the shape of the dose curve; as a rule, active = well fitted curve in the direction sought with a large enough effect in the repeat runs; inconclusive = weak or mixed curves; inactive = no such curve, though single readings can be large; an effect the other way counts as inactive or inconclusive.

Legend:
[1] = qHTS assay to identify small molecule antagonists of the glucocorticoid receptor (GR) signaling pathway - cell viability counter screen (AID 720693); also: nearly all actives have a fitted effect of over 55% in size; also: potency is read from the fitted curve at half-maximal effect
[2] = qHTS assay for identifying genotoxic compounds that show differential cytotoxicity against isogenic chicken DT40 cell lines with known DNA damage response pathways - wild type cell line (AID 743012); also: nearly all actives have a fitted effect of over 60% in size; also: potency is read from the fitted curve at half-maximal effect
Method in brief: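 Luminescent ATP viability signal (CellTiter-Glo, 30 min RT) recorded after wild type DT40 cells were incubated with compounds for 40 h at 37 C/5% CO2.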

[3] = qHTS assay for identifying genotoxic compounds that show differential cytotoxicity against isogenic chicken DT40 cell lines with known DNA damage response pathways - Rev3 mutant cell line (AID 743014); also: nearly all actives have a fitted effect of over 55% in size; also: potency is read from the fitted curve at half-maximal effect
[4] = qHTS assay to identify small molecule antagonists of the androgen receptor (AR) signaling pathway - cell viability counter screen (AID 743033; also: nearly all actives have a fitted effect of over 45% in size; also: potency is read from the fitted curve at half-maximal effect)
[5] = qHTS assay to identify small molecule antagonists of the androgen receptor (AR) signaling pathway using the MDA cell line - cell viability counter screen (AID 743041; also: nearly all actives have a fitted effect of over 45% in size)
Method in brief: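 Using the breast carcinoma line MDA-kb2 AR-luc, test chemicals were co-incubated with R1881 for 16 h; CellTiter-Fluor reagent, added at 15.5 h, provided a fluorescence measure of live cells.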

[6] = qHTS assay for identifying genotoxic compounds that show differential cytotoxicity against isogenic chicken DT40 cell lines with known DNA damage response pathways - Rad54/Ku70 mutant cell line (AID 743015); also: nearly all actives have a fitted effect of over 60% in size; also: potency is read from the fitted curve at half-maximal effect
[7] = biological target: Androgen receptor (Homo sapiens) (UniProt P10275); assay: qHTS assay to identify small molecule agonists of the androgen receptor (AR) signaling pathway (AID 743036; active = well fitted activation curve with a large enough effect in the signal ratio in the repeat runs, with a control signal flat, not every such curve was filed as active; the % refers to the signal ratio)
Method in brief: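 Screening used 2,000 AR-bla HEK293 cells per well, treated 16 h at 37C with test compounds in DMSO alongside positive and DMSO-only controls; beta-lactamase activity was then read by LiveBLAzer B/G FRET fluorescence after 2 h at room temperature.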

[8] = biological target: Androgen receptor (Homo sapiens) (UniProt P10275); assay: qHTS assay to identify small molecule agonists of the androgen receptor (AR) signaling pathway using the MDA cell line (AID 743040; also: nearly all actives have a fitted effect of over 20% in size)
Method in brief: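 Stable MMTV-luciferase reporter in MDA-kb2 cells; note the promoter carries GR as well as AR response elements. 16 h compound treatment, 37C, 0% CO2; ONE-Glo luminescence endpoint.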

[9] = biological target: Androgen receptor (Homo sapiens) (UniProt P10275); assay: qHTS assay to identify small molecule antagonists of the androgen receptor (AR) signaling pathway (AID 743035; active = well fitted inhibition curve with a large enough effect in the signal ratio in the repeat runs, not every such curve was filed as active; the % refers to the signal ratio)
Method in brief: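 Quantitative HTS of the Tox21 10K library used HEK293 AR-UAS-bla cells stimulated with R1881 alongside compound for 16 h at 37C, followed by beta-lactamase FRET detection (LiveBLAzer B/G, 2 h, RT).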

[10] = biological target: Androgen receptor (Homo sapiens) (UniProt P10275); assay: qHTS assay to identify small molecule antagonists of the androgen receptor (AR) signaling pathway using the MDA cell line (AID 743042; also: nearly all actives have a fitted effect of over 55% in size)
Method in brief: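 Antagonist mode: compounds plus R1881 agonist added to MDA-kb2 AR-luc cells, incubated 16 h at 37C. Luciferase reporter luminescence quantified, with multiplexed CellTiter-Fluor readout for cell viability.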

Measured: Potency

Sequence of Androgen receptor (Homo sapiens) (P10275 whole entry, looked up): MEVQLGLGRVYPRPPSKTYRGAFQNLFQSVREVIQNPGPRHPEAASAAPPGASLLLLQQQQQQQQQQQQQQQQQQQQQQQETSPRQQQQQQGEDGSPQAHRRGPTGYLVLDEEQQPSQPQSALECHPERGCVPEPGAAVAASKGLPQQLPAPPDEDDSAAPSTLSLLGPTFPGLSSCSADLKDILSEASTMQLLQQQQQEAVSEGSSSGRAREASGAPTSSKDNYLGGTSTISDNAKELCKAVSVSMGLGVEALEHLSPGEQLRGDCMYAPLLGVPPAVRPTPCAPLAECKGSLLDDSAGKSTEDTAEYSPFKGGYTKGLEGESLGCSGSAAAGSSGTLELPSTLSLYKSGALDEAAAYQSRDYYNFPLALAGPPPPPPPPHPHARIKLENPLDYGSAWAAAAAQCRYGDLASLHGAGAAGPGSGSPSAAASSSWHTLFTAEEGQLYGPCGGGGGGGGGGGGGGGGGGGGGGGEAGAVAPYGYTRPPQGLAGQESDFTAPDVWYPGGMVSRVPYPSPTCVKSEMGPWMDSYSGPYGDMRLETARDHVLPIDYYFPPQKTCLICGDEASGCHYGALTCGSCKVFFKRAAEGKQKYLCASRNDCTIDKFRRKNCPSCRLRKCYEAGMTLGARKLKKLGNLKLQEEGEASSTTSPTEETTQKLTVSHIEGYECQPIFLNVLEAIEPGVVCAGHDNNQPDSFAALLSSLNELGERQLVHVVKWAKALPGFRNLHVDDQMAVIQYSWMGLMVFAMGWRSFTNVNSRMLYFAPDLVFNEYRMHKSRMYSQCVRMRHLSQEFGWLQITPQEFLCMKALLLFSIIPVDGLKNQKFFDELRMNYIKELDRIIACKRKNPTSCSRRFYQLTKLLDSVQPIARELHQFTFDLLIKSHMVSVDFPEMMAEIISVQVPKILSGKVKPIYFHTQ

c1csc(SSc2cccs2)c1
inactive: [1] | [5]
active: [2] 12.2 µM | [3] 6.86 µM | [4] 38.9 µM

CC(CO)CO
inactive: [1] | [2] | [3] | [4] | [5]

C=C(C)C(=O)OCCOCCOC(=O)C(=C)C
inactive: [1] | [2] | [3] | [4] | [5]

CCC1NC(=O)c2cc(S(N)(=O)=O)c(Cl)cc2N1 (centres undefined)
inactive: [1] | [2] | [6] | [4] | [5]

CCC(C)(C)OC
inactive: [1] | [2] | [3] | [4] | [5]

CCOC(=O)OC(C)OC(=O)[C@@H]1N2C(=O)[C@@H](NC(=O)[C@H](N)c3ccccc3)[C@H]2SC1(C)C (some centres undefined)
inactive: [1] | [2] | [3] | [5]

COc1cc(N)c(Cl)cc1C(=O)NC1CCN(CCCOc2ccc(F)cc2)CC1OC (centres undefined)
active: [2] 11.4 µM | [6] 12.7 µM
inactive: [1] | [4] | [5]

Nc1cccc2c1CN(C1CCC(=O)NC1=O)C2=O (centres undefined)
inactive: [1] | [2] | [3] | [4] | [5]

CCCCCCNC(=O)n1cc(F)c(=O)[nH]c1=O
active: [2] 8.41 µM | [6] 11.9 µM
inactive: [1] | [5]

CC=C(Cl)Cl
inactive: [1] | [2] | [3] | [4] | [5]

C[C@@H](O[C@H]1OCCN(Cc2n[nH]c(=O)[nH]2)[C@H]1c1ccc(F)cc1)c1cc(C(F)(F)F)cc(C(F)(F)F)c1
active: [1] 21.3 µM | [2] 23.7 µM | [6] 23.7 µM
inactive: [7] | [8]

CCCCCC[C@@H](O)C/C=C\CCCCCCCC(=O)OCC(O)CO (some centres undefined)
not listed: [3]
inactive: all other assays above

O=C(O)c1cccc(-c2noc(-c3ccccc3F)n2)c1
inactive: [1] | [2] | [3] | [4] | [5]

Cc1cc(=O)c2c(O)c3c(O)cc(=O)c4c3c3c(cc(O)c1c23)C(C)(C)C=4O
active: [1] 1.69 µM | [2] 0.944 µM | [3] 1.06 µM
inactive: [4] | [5]

CC(=O)OCCN(CCOC(C)=O)c1ccc(N=Nc2ccc([N+](=O)[O-])cc2C#N)cc1
inactive: [1] | [4] | [5]
active: [2] 61.1 µM | [3] 30.6 µM

O=C1c2ccccc2C(=O)c2c(O)c(O)cc(O)c21
inactive: [1] | [2] | [4] | [8] | [10]
active: [6] 48.6 µM

CC(C)c1nc(CN(C)C(=O)N[C@H](C(=O)N[C@@H](Cc2ccccc2)C[C@H](O)[C@H](Cc2ccccc2)NC(=O)OCc2cncs2)C(C)C)cs1
inactive and 23.7 µM (active): [2]
inactive: [1] | [3] | [4] | [5]

CC1=C(CC=O)C(C)(C)CCC1
inactive: [1] | [4]
active: [2] 54.5 µM | [6] 24.3 µM

Oc1cccc(O)c1O
active: [2] 26.6 µM | [3] 48.1 µM
inactive: [1] | [4] | [5]

O=C1C(=O)c2ccccc2C(O)=C1C1CCC(c2ccc(Cl)cc2)CC1 (centres undefined)
active: [2] 5.07 µM
inactive: [1] | [3] | [4] | [5]

CCOc1ccc(Cc2nccc3cc(OCC)c(OCC)cc23)cc1OCC
inactive: [1] | [9] | [7] | [8] | [5]
active: [2] 4.03 µM | [3] 5.07 µM

COc1ccccc1Oc1c(NS(=O)(=O)c2ccc(C(C)(C)C)cc2)nc(-c2ncccn2)nc1OCCO
inactive: [1] | [2] | [3] | [4] | [5]

CC(C)(C)C(=O)C(=O)O
inactive: [1] | [2] | [3] | [4] | [5]

C=COCC(C)C
inactive: [1] | [2] | [3] | [4] | [5]

COc1ncnc(NS(=O)(=O)c2ccc(N)cc2)c1OC
inactive: [1] | [2] | [3] | [4] | [5]

Clc1ccc(Nc2nnc(Cc3ccncc3)c3ccccc23)cc1
inactive: [1] | [4] | [5]
active: [2] 29.8 µM | [6] 26.6 µM

CCOC(=O)c1ccc(I)cc1
inactive: [1] | [2] | [3] | [4] | [5]

CC(O)c1ccccc1 (centres undefined)
inactive: [1] | [2] | [6] | [4]

CN1CC(=O)N2[C@H](c3ccc4c(c3)OCO4)c3[nH]c4ccccc4c3C[C@@H]2C1=O
inactive: [1] | [2] | [3] | [4] | [5]

CCOc1cccc(-n2cc(C(=O)N3CCN(c4cc(C(=O)O)c5ccccc5c4)CC3)nc2-c2ccc(C)cc2)c1
inactive: [1] | [4] | [9] | [8]

N#[N+]c1ccc2c(S(=O)(=O)[O-])cccc2c1O
inactive: [1] | [3] | [6] | [4] | [5]

N#CCc1ccc(Cl)cc1Cl
inactive: [1] | [3] | [6] | [4] | [5]

CC(C)=CCC/C(C)=C/CC/C(C)=C/CCC(=O)OC/C=C(\C)CCC=C(C)C
inactive: [1] | [3] | [4] | [5]

COc1cc(C(=O)NCCCCCC(=O)O)cc(OC)c1OC
inactive: [1] | [2] | [4] | [5]

O=C(/C=C/c1ccc(O)c(O)c1)O[C@@H]1C[C@@](OC(=O)/C=C/c2ccc(O)c(O)c2)(C(=O)O)C[C@@H](O)[C@@H]1O
inactive: [1] | [3] | [6] | [4] | [5]

Cc1ccccc1N=C(N)Nc1ccccc1C
active: [3] 30.1 µM
inactive: [1] | [4] | [5]

Clc1cc(Cl)nc(Cl)n1
inactive: [1] | [3] | [6] | [4]

O=C1c2ccccc2C(=O)C1c1nc2ccccc2c(Br)c1O
inactive: [1] | [3] | [6] | [4] | [5]

Cc1cccc(O)c1N
inactive: [1] | [4]

O=C1c2ccccc2C(=O)C1c1ccc(Br)cc1
not listed: [3] | [6] | [7]
inactive: all other assays above

C(=C\c1ccccc1)/c1ccccc1
inactive: [1] | [3] | [4] | [5]

O=c1cc(-c2ccccc2)oc2ccc3ccccc3c12
inactive: [10]
active: [1] 54.9 µM | [3] 15.4 µM | [4] 21.9 µM

Oc1c(I)cc(I)c2cccnc12
inactive: [1] | [4]
active: [6] 13.3 µM

CN1C(C(=O)Nc2ccccn2)=C(O)c2sccc2S1(=O)=O
inactive: [1] | [2] | [5]

C=CCc1ccccc1OCC(O)CNC(C)C (centres undefined)
not listed: [3] | [6]
inactive: all other assays above

CCCCC(CC)COP(=O)(O)O (centres undefined)
inactive: [1] | [3] | [4] | [5]

O=Cc1c2ccccc2c(Cl)c2ccccc12
inactive: [1] | [3] | [6] | [4] | [5]

Brc1cc(Br)c(Oc2cc(Br)c(Br)cc2Br)cc1Br
inactive: [1] | [2] | [5]

CC(C)Nc1cccnc1N1CCN(C(=O)c2cc3cc(NS(C)(=O)=O)ccc3[nH]2)CC1
inactive: [1] | [3] | [4] | [5]

c1ccc2sc(SN(C3CCCCC3)C3CCCCC3)nc2c1
inactive: [1] | [2] | [4] | [5]
